In PubChem BioAssay (NCATS):
Values joined by “and” are separate entries in the source; they are usually repeats but may differ in a detail not shown here. Equal values may be shown once. Results filed as inconclusive are left out. A call without a number means that no potency is given here. Where a structure was tested more than once in an assay, its records may differ in their call. Active and inactive are the calls of the source. Calls follow the shape of the dose curve; as a rule, active = well fitted curve in the direction sought with a large enough effect; inconclusive = small, poorly fitted or top-dose-only effect, or another doubt; inactive = no such curve, though single readings can be large; an effect the other way counts as inactive or inconclusive.

Legend:
[1] = qHTS Assay for Identifying Gametocytocidal Compounds (AID 743244); also: potency is read from the fitted curve at half-maximal effect;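 as to max response: actives lower the fluorescent signal which means gametocytes are killed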; conditions: P. falciparum 3D7 stage III-V gametocytes, alamarBlue, 72 h; max response: stronger effect = lower value
Method in brief: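 Stage III–V gametocytes of P. falciparum 3D7 were seeded at 20,000 cells/well onto pre-dispensed compounds. After 72 h, 37 °C, 5% CO2, alamarBlue was added for another 24 h.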

[2] = target: Arylsulfatase A (Homo sapiens) (UniProt P15289); assay: qHTS screen for enhancers of Arylsulfatase A (ASA1): LOPAC Validation Assay (AID 720538)
Sequence of Arylsulfatase A (Homo sapiens) (P15289 whole entry, looked up): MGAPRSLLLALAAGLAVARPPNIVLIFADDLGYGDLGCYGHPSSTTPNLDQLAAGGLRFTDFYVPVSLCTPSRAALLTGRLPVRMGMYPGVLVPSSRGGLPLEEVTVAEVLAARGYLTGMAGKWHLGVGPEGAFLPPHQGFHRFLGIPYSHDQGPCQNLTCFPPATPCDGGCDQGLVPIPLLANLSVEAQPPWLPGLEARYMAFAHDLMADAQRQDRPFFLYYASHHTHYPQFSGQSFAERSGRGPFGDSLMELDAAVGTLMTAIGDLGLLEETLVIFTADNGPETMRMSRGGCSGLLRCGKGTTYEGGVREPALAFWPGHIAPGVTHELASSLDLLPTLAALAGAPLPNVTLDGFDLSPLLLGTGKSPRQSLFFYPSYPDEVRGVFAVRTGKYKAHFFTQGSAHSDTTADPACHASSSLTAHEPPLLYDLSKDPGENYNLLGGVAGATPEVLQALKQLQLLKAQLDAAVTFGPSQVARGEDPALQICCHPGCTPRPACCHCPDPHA
Method in brief: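 Cell-based enhancement test: residual ASA activity in SV40-transformed I179S patient fibroblasts is measured by pNCS turnover (0.5mM final, 14h, room temperature) following 48h compound incubation; higher fluorescence indicates activation.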

[3] = qHTS for compounds that reverse cellular toxicity of Amyloid beta (A-beta) peptide in yeast: LOPAC Validation Assay (AID 720559)
Method in brief: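 Here, A-beta-toxic yeast grow with test compounds at 30 C for 48 hr before optical density at 600 nm is recorded; data are normalized against DMSO and the FeCl3-clioquinol control.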

[4] = qHTS for Activators of Parkin Expression: LOPAC Validation Assay (NLuc Reporter) (AID 720572)
Method in brief: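 Parkin promoter-driven FLuc/NLuc neuronal reporter cells; 24 h plating, 7-pt dose response, 24 h at 37 C/5% CO2; FLuc then NanoLuc reagent, 10 min each, luminescence; DMSO/positive control normalized.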

[5] = qHTS for Activators of Parkin Expression: LOPAC Validation Assay (FLuc Reporter) (AID 720573)
Method in brief: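 Readout is FLuc luminescence from neuronal reporter cells (Parkin promoter, FLuc plus NLuc) after 24 h compound exposure in dose response. Values normalized to neutral DMSO and positive-control compounds.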

[6] = target: T1, Hexokinase-4 (Homo sapiens) + Glucokinase regulatory protein (Homo sapiens) (UniProt P35557+Q14397); assay: qHTS assay for inhibitors of recombinant human GCK-GKRP interaction: Diaphorase-coupled assay (AID 743205)
T1 sequence (P35557 whole entry, looked up): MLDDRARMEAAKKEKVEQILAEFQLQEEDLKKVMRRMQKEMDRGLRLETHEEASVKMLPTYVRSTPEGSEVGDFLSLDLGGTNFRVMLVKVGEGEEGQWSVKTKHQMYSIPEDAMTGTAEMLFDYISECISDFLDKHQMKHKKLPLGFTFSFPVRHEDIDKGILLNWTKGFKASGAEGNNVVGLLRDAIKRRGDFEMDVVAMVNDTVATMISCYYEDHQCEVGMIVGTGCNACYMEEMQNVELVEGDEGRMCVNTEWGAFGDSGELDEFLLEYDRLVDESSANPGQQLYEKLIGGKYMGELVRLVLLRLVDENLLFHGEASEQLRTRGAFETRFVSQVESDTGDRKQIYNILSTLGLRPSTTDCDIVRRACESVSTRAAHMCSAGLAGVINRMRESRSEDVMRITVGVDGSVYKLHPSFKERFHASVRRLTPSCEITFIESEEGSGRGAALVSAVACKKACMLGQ
T1 sequence (Q14397 whole entry, looked up): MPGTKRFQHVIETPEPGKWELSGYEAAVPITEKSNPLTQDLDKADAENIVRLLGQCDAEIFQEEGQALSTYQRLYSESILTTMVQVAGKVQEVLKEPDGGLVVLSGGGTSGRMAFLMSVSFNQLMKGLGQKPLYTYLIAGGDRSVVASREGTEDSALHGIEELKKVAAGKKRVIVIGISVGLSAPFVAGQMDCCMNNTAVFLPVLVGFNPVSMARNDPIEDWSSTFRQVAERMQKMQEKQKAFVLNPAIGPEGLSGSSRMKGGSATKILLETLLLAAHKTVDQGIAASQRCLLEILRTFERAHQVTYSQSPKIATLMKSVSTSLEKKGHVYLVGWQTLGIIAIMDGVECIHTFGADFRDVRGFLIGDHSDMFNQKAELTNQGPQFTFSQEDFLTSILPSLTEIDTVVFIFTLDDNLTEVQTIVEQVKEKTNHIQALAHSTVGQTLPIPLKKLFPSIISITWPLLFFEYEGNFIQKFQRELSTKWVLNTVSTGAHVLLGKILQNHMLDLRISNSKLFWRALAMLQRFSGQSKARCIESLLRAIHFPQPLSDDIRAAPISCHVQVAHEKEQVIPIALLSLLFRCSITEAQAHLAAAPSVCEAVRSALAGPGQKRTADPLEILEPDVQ
Method in brief: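 Signal derives from resorufin generated by diaphorase, linked to GCK turnover of glucose (5 mM) and ATP (0.4 mM). Enzyme complex was added after a 20-minute compound preincubation and monitored for 30 minutes.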

[7] = target: T1, Hexokinase-4 (Homo sapiens) + Glucokinase regulatory protein (Homo sapiens); assay: qHTS assay for inhibitors of recombinant human GCK-GKRP interaction: ADP-Glo assay (AID 743206)
Method in brief: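 GST-GCK and FLAG-GKRP (15 nM each in the dispensed mix, with 2 uM S6P) react with 0.4 mM ATP and 5 mM glucose (final) in Hepes pH 7.6 for 60 min at room temperature. ADP is measured by ADP-Glo luminescence.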

[8] = target: T1, Hexokinase-4 (Homo sapiens) + Glucokinase regulatory protein (Homo sapiens); assay: qHTS assay for inhibitors of recombinant human GCK-GKRP interaction: HTRF assay (AID 743207)
Method in brief: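 Titration screening format: recombinant GST-GCK and FLAG-GKRP at 5 nM, S6P at 2 uM, labelled anti-tag antibodies, 60 min at RT, dual-wavelength HTRF readout.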

[9] = qHTS profiling for inhibitors of Plasmodium falciparum (3D7) proliferation (AID 743322);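 also: infected erythrocytes exposed to compound for 72 h before lysis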; conditions: P. falciparum 3D7 proliferation, at 28.7 µM (top of the series)
Method in brief: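 Erythrocytes infected with P. falciparum (0.3% parasitemia, 2.5% hematocrit) incubated with compounds 72 h at 37 C, 5% CO2. Lysis with saponin/Triton buffer containing SYBR Green I, overnight at room temperature in the dark; DNA fluorescence (485/535 nm) normalised to 0.29 uM artemisinin and DMSO.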

Row | Compound | max response [1] | Potency [2] | outcome [3] | outcome [4] | Potency [5] | Potency [6] | Potency [7] | Potency [8] | Potency [1] | remaining parasite growth % (stronger effect = lower value) [9] [%]
1 | C[C@@H]1CC(=O)NN=C1c1ccc(NN=C(C#N)C#N)cc1 | 16.6% (inactive) |  |  |  |  |  |  |  |  | 
2 | NCCc1cnc[nH]1 | 8.45% (inactive) and 33% (inactive) | inactive | inactive | inactive | inactive | inactive | inactive | inactive |  | 
3 | O=C(C1CCCCC1)N1CC(=O)N2CCc3ccccc3C2C1 (stereo unspecified) | 3.64% (inactive) and 8.77% (inactive) |  | inactive |  |  |  |  |  |  | 
4 | CC(C)NCC(O)COc1ccc(CCOCC2CC2)cc1 (stereo unspecified) | -0.0756% (inactive) and 27.3% (inactive) |  | inactive | inactive | inactive | inactive | inactive |  |  | 
5 | COc1cc2nc(N3CCN(C(=O)C4COc5ccccc5O4)CC3)nc(N)c2cc1OC (stereo unspecified) | 2.28% (inactive) | inactive | inactive | inactive | inactive | inactive | inactive | inactive |  | 
6 | CCOC(=O)c1ncn2c1CN(C)C(=O)c1cc(F)ccc1-2 | 2.86% (inactive) and 37.5% (inactive) |  | inactive | inactive | inactive | inactive | inactive | inactive |  | 
7 | CS(=O)(=O)Nc1ccc([N+](=O)[O-])cc1Oc1ccccc1 | -0.179% (inactive) and 5.92% (inactive) | inactive | inactive | inactive | inactive | inactive | inactive | inactive |  | 
8 | CC(C(=O)O)c1cccc(C(=O)c2ccccc2)c1 (stereo unspecified) | 3.48% (inactive) and 27.8% (inactive) | inactive | inactive | inactive | inactive |  |  |  |  | 
9 | CN(C)C(=O)C(CCN1CCC(O)(c2ccc(Cl)cc2)CC1)(c1ccccc1)c1ccccc1 |  |  | inactive | inactive | inactive |  |  |  |  | 
10 | CCc1cccc2c3c([nH]c12)C(CC)(CC(=O)O)OCC3 (stereo unspecified) | 10.8% (inactive) and -5.14% (inactive) | inactive | inactive | inactive | inactive | inactive | inactive | inactive |  | 
11 | CCOC(=O)Nc1ccc(NCc2ccc(F)cc2)nc1N |  |  | inactive | inactive | inactive |  | inactive | inactive |  | 
12 | Clc1ccc2c(c1)C(N1CCNCC1)=Nc1ccccc1O2 | -3.09% (inactive) | inactive | inactive | inactive | inactive | inactive | inactive | inactive | 794 nM (active) | 
13 | C[C@H]1c2cccc(O)c2C(O)=C2C(=O)[C@]3(O)C(O)=C(C(N)=O)C(=O)[C@@H](N(C)C)[C@@H]3[C@@H](O)[C@@H]21 | 18.1% (inactive) | inactive | inactive | inactive | inactive | inactive | inactive | inactive |  | 16.9
14 | CN1CCN2c3ccccc3Cc3ccccc3C2C1 (stereo unspecified) | 25.6% (inactive) |  | inactive | inactive | inactive | inactive | inactive | inactive |  | 
15 | NC(CO)C(=O)NNCc1ccc(O)c(O)c1O (stereo unspecified) | 0.751% (inactive) | inactive | inactive | inactive | inactive | inactive | inactive | inactive |  | 
16 | CN1C2CCC1CC(OC(=O)C(CO)c1ccccc1)C2 (stereo unspecified) |  |  | inactive | inactive | inactive | inactive | inactive | inactive |  | 
17 | CCCCc1oc2ccccc2c1C(=O)c1cc(I)c(OCCN(CC)CC)c(I)c1 |  |  | inactive | inactive | inactive | inactive | inactive | inactive |  | 
18 | CN(C)c1nc(N(C)C)nc(N(C)C)n1 | 17.1% (inactive) and -2.91% (inactive) | inactive | inactive | inactive | inactive | inactive | inactive | inactive |  | 
19 | CCC1(C)CC(=O)NC1=O (stereo unspecified) | 19% (inactive) and 33% (inactive) |  | inactive | inactive | inactive | inactive | inactive | inactive |  | 
20 | COc1ccc(C2CNC(=O)C2)cc1OC1CCCC1 (stereo unspecified) | 8.29% (inactive) and 32.6% (inactive) |  | inactive | inactive | inactive | inactive | inactive | inactive |  | 
21 | O=C(c1ccc(F)cc1)C1CCN(CCn2c(=O)[nH]c3ccccc3c2=O)CC1 | 7.32% (inactive) and -5.52% (inactive) |  | inactive | inactive | inactive | inactive | inactive | inactive |  | 
22 | CC(C)(C)C(=O)Oc1ccc(S(=O)(=O)Nc2ccccc2C(=O)NCC(=O)O)cc1 | 3.13% (inactive) |  |  |  |  |  |  |  |  | 
